Test results taken from PubChem BioAssay (NCATS).
“And” between values parts separate entries of the source, which are not always exact repeats. Identical values can stand only once. Results filed as inconclusive are left out. A call without a number means that no potency is given here. The source made the active and inactive calls. Unless noted, calls follow the shape of the full dose curve.

Assays:
[1] = MultiTox-Fluor Cytotoxicity Assay - LYMP1-001 - Live Cells (AID 947; active = well fitted curve in the direction sought with a large enough effect; an effect the other way counts as inactive or inconclusive)
[2] = Cell Viability - LYMP2-015 (AID 971; active = well fitted curve in the direction sought with a large enough effect; an effect the other way counts as inactive or inconclusive;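 also: cells exposed to compound for 24 h; nearly all actives have a fitted effect of over 55% in size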)
Summary of the method: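 Cells are seeded at 2500 per well and incubated 5 hr at 37 C. Compounds are added across a concentration series for 24 hr at 37 C. CellTiter-Glo is added, and luminescence is read after 30 min at room temperature.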

[3] = Cell Viability - LYMP2-024 (AID 988; active = well fitted curve in the direction sought with a large enough effect; an effect the other way counts as inactive or inconclusive; also: nearly all actives have a fitted effect of over 60% in size)
Summary of the method: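 qHTS cytotoxicity, human lymphoblastoid line, complete medium; 24 h cpd treatment, 37 C; CellTiter-Glo ATP luminescence readout; tetraoctylammonium bromide positive control; AC50 via Hill fit.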

[4] = target: Glucocorticoid receptor (Homo sapiens) (UniProt P04150); assay: qHTS assay for small molecule agonists of glucocorticoid receptor signaling (AID 588532; active = well fitted curve in the direction sought with a large enough effect in the signal ratio, with a control signal flat; the % refers to the signal ratio); conditions: HeLa MMTV-bla, beta-lactamase ratio, agonist, 18 h; stronger effect = higher value; percent of dexamethasone control, DMSO zero
Summary of the method: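 Titration series, up to 92 uM, applied to GRE-bla HeLa cells for 18 h at 37 C. Detection by CCF4 FRET substrate after 2 h at RT.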

[5] = target: Glucocorticoid receptor (Homo sapiens) (UniProt P04150); assay: qHTS assay for small molecule antagonists of glucocorticoid receptor signaling (AID 588533; active = well fitted inhibition curve with a large enough effect in the signal ratio, with a control signal flat, not every such curve was filed as active; the % refers to the signal ratio;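 also: cells stimulated with 2 nM dexamethasone as agonist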)
Summary of the method: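 Antagonist-mode qHTS: compound titrations added to GRE-bla HeLa cells, then dexamethasone 2 nM final; 18 h, 37 C. CCF4 FRET fluorescence normalized to dexamethasone and DMSO; IC50 from Hill fit.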

[6] = target: Peroxisome proliferator-activated receptor delta (Homo sapiens) (UniProt Q03181); assay: qHTS assay for small molecule agonists of peroxisome proliferator-activated receptor delta signaling (AID 588534)
Summary of the method: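 Agonist-mode qHTS; reporter cells, 5 hrs 37 C pre-incubation; compound titration, 18 hrs 37 C; CCF4 dye, 2 hrs RT; fluorescence read. EC50/efficacy via Hill fit.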

[7] = qHTS assay for small molecule antagonists of peroxisome proliferator-activated receptor delta signaling (AID 588535; active = well fitted inhibition curve with a large enough effect in the signal ratio, with a control signal flat, not every such curve was filed as active; the % refers to the signal ratio;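 as to max response: cells co-treated with a PPAR-delta agonist as stimulator during compound exposure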); conditions: HEK293T PPARd-UAS-bla, beta-lactamase FRET ratio, 18 h; 460 nm channel
Summary of the method: (§1)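 Inhibition of PPAR-delta response element-driven beta-lactamase expression is measured in HEK293T cells exposed to a compound titration series for 18 hrs at 37 C. Half-maximal inhibition comes from Hill equation fitting.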

[8] = target: Peroxisome proliferator-activated receptor delta (Homo sapiens) (UniProt Q03181); assay: as above
Summary of the method: as §1

[9] = target: Peroxisome proliferator-activated receptor gamma (Homo sapiens) (UniProt P37231); assay: qHTS assay for small molecule agonists of peroxisome proliferator-activated receptor gamma signaling (AID 588536; active = well fitted curve in the direction sought with a large enough effect in the signal ratio, with a control signal flat, not every such curve was filed as active; the % refers to the signal ratio)
Summary of the method: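 Cells were plated and held 6–6.5 h at 37 C, then compounds were added as a titration series. After a further 16 h, CCF4 dye was loaded for 2 h at room temperature and emission at 460/530 nm recorded.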

[10] = target: Peroxisome proliferator-activated receptor gamma (Homo sapiens) (UniProt P37231); assay: qHTS assay for small molecule antagonists of peroxisome proliferator-activated receptor gamma signaling (AID 588537; active = well fitted inhibition curve with a large enough effect in the signal ratio, with a control signal flat, not every such curve was filed as active; the % refers to the signal ratio;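 also: reporter cells co-stimulated with 50 nM rosiglitazone agonist during compound treatment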)
Summary of the method: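 Compounds are tested as concentration series for inhibition of rosiglitazone-driven (50 nM) reporter expression in GeneBLAzer PPAR-gamma-UAS-bla HEK293 cells. After 16 h at 37 C, CCF4 substrate is added for 2 h at room temperature and blue/green fluorescence is measured.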

[11] = target: Vitamin D3 receptor (Homo sapiens) (UniProt P11473); assay: qHTS assay for small molecule antagonists of vitamin D receptor signaling (AID 588541);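 also: receptor activated by calcitriol during compound treatment; series mostly up to about 77 µM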
Summary of the method: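 VDR-UAS-bla HEK293T cells (2000/well, 2% charcoal-stripped FBS) were treated with titrated compounds plus 1-alpha,25-dihydroxyvitamin D3 (50 nM or 3 nM final) for 16 h at 37 C. CCF4 beta-lactamase fluorescence was read; Hill fits gave IC50.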

[12] = qHTS assay for small molecule agonists of the antioxidant response element (ARE) signaling pathway (AID 651741; active = well fitted activation curve with a large enough effect in the signal ratio; the % refers to the signal ratio; also: potency is read from the fitted curve at half-maximal effect)
Summary of the method: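 Reporter: beta-lactamase under ARE, stably in HepG2. Exposure: 16 h, 37 C, compounds delivered in DMSO by pin tool after 5 h cell preincubation. Readout: FRET substrate fluorescence after 2 h at RT.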

[13] = qHTS assay for small molecule activators of the p53 signaling pathway (AID 651743; active = well fitted activation curve with a large enough effect in the signal ratio, not every such curve was filed as active; the % refers to the signal ratio; also: series mostly up to about 92 µM); conditions: HCT-116 p53RE-bla, beta-lactamase FRET ratio, 16 h; activation: stronger effect = higher value
Summary of the method: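 Agonist-mode quantitative HTS in HCT-116 cells carrying a p53-response-element beta-lactamase reporter; 16 h compound treatment at 37 C, then FRET substrate loading for 2 h at room temperature and fluorescence read.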

[14] = qHTS assay for small molecule disruptors of the mitochondrial membrane potential - 1 hr assay (AID 651754); also: nearly all actives have a fitted effect of over 35% in size
Summary of the method: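 Loss of mitochondrial potential shifts the cationic dye from red mitochondrial aggregates to green cytoplasmic monomers. Cells (HepG2) are treated with compound for 1 hr before a 30 min dye incubation at 37C.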

[15] = target: Thyroid hormone receptor beta (Homo sapiens) (UniProt P10828); assay: qHTS assay for small molecule antagonists of thyroid hormone receptor beta signaling (AID 588547; active = well fitted inhibition curve with a large enough effect in the signal ratio, with a control signal flat, not every such curve was filed as active; the % refers to the signal ratio;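 also: cells stimulated with 0.4 nM T3 agonist during compound exposure; series mostly up to about 77 µM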); conditions: TR-UAS-bla HEK293, beta-lactamase ratio, antagonist mode, 18 h
Summary of the method: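 TR-UAS-bla GripTite HEK293 cells in 2% charcoal/dextran FBS medium were preincubated 4 h at 37 C, given compound (0.59 nM to 92 uM) plus 0.4 nM T3 (final) for 18 h, then CCF4 for 2 h at RT; Hill fit gave IC50.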

[16] = target: Voltage-gated inwardly rectifying potassium channel KCNH2 (Homo sapiens) (UniProt Q12809); assay: qHTS Assay for Small Molecule Inhibitors of the Human hERG Channel Activity (AID 588834; active = well fitted curve in the direction sought with a large enough effect; an effect the other way counts as inactive or inconclusive;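 also: top concentration of the series differs between compounds; lower thallium flux fluorescence means stronger hERG block; nearly all actives have a fitted effect of over 50% in size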)
Summary of the method: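 Thallium serves as surrogate for K+ influx through BacMam-delivered hERG in U2OS cells. Compounds are added for about 10 minutes after dye loading; stimulation buffer then starts flux, monitored kinetically on FDSS.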

[17] = target: Thyroid hormone receptor beta (Homo sapiens) (UniProt P10828); assay: qHTS assay for small molecule agonists of thyroid hormone receptor beta signaling (AID 588545)
Summary of the method: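 TR-UAS-bla-GripTite HEK 293 cells in medium with 2% charcoal/dextran FBS, 0.1 mM NEAA and 1 mM sodium pyruvate were treated with titrated compounds for 18 hrs at 37 C. Beta-lactamase reporter was read with CCF4 dye (ex 405, em 460/530 nm); EC50 from Hill fits.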

[18] = qHTS assay for small molecule activators of the nuclear factor-kappa B (NF-kB) signaling pathway (AID 651749; active = well fitted activation curve with a large enough effect in the signal ratio; the % refers to the signal ratio; also: series mostly up to about 77 µM); conditions: NF-kB-bla ME-180 cells, beta-lactamase FRET ratio, 16 h; stronger effect = higher value
Summary of the method: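 Human ME-180 cervical cells with an NF-kB-bla construct; compounds added via 23 nL pin transfer, DMSO as vehicle; incubation 16 hr. Reporter activity measured by FRET disruption.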

[19] = target: Bile acid receptor (Homo sapiens) (UniProt Q96RI1); assay: qHTS assay for small molecule agonists of farnesoid X receptor signaling (AID 588527); conditions: HEK293T FXR-UAS-bla, beta-lactamase ratio, 16 h; stronger effect = higher value; also: series mostly up to about 77 µM
Summary of the method: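 FXR-UAS-bla HEK293T cells (10% dialyzed FBS) preincubated 5-7 h at 37 C, then compounds at up to 92 uM for 16 h at 37 C. CCF4 beta-lactamase read-out after 2 h RT. Normalized to chenodeoxycholic acid (100 uM) and DMSO; Hill fit gave EC50 and efficacy.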

[20] = target: Estrogen receptor (Homo sapiens) (UniProt P03372); assay: qHTS assay for small molecule antagonists of estrogen receptor alpha signaling (AID 588513; active = well fitted curve in the direction sought with a large enough effect in the signal ratio, with a control signal flat, not every such curve was filed as active; the % refers to the signal ratio)
Summary of the method: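 ER-alpha-UAS-bla GripTite HEK 293 cells in 2% charcoal/dextran-treated FBS medium; compounds titrated (1:2, duplicate), then stimulated with 0.5 nM 17-beta-estradiol for 18 h at 37C. CCF4 beta-lactamase fluorescence; Hill-fit IC50 and efficacy.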

Glucocorticoid receptor (Homo sapiens), sequence (P04150 whole entry, looked up): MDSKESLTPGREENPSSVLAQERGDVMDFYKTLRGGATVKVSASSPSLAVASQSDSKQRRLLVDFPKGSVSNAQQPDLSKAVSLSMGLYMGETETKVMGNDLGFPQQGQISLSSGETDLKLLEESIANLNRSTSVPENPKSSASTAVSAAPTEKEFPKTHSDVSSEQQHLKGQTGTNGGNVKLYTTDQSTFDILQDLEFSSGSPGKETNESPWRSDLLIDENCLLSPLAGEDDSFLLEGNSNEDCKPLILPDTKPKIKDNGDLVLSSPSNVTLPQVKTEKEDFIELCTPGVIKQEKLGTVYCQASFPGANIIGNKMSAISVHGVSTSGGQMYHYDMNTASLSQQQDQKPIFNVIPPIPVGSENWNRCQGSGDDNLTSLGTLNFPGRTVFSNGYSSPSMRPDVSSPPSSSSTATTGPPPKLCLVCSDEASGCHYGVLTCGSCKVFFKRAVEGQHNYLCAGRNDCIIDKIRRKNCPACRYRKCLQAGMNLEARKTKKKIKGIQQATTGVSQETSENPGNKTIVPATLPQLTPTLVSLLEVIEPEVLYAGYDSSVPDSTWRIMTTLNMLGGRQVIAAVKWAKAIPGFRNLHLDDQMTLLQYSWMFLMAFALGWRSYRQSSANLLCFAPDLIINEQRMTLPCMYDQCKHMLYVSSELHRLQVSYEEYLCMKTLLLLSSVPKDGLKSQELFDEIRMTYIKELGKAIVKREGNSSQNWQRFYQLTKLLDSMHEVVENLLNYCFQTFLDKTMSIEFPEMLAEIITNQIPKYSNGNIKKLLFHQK
Voltage-gated inwardly rectifying potassium channel KCNH2 (Homo sapiens), sequence (Q12809 whole entry, looked up): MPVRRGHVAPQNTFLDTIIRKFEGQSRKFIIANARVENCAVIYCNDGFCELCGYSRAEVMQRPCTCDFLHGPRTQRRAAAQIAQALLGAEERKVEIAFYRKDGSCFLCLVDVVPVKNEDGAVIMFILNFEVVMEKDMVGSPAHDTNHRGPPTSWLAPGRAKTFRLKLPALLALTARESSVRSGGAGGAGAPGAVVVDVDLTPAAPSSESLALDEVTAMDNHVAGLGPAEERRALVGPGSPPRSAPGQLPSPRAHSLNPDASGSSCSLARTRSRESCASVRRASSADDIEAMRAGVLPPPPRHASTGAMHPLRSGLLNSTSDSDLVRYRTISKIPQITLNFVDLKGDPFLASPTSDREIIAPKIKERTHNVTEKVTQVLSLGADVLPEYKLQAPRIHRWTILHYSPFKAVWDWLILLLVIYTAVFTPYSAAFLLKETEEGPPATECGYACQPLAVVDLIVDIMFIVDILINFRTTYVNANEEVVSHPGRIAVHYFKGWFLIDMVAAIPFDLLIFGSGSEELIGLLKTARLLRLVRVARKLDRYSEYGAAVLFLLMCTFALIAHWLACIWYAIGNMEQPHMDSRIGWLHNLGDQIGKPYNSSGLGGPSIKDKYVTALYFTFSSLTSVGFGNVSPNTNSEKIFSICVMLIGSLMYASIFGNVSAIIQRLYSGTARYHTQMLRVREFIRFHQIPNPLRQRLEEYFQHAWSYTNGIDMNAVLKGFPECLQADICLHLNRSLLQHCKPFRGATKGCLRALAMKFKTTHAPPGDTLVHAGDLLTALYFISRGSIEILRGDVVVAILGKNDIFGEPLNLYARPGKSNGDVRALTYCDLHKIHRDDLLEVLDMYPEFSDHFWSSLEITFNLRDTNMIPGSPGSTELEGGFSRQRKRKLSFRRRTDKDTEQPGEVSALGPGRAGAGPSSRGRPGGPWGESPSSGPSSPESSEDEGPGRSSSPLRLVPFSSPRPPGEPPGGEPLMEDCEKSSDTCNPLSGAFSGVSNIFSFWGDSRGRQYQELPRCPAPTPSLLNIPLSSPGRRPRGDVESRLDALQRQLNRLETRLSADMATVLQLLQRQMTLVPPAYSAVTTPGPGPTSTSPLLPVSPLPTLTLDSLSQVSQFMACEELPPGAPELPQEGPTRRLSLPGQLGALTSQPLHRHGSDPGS
Peroxisome proliferator-activated receptor gamma (Homo sapiens), sequence (P37231 whole entry, looked up): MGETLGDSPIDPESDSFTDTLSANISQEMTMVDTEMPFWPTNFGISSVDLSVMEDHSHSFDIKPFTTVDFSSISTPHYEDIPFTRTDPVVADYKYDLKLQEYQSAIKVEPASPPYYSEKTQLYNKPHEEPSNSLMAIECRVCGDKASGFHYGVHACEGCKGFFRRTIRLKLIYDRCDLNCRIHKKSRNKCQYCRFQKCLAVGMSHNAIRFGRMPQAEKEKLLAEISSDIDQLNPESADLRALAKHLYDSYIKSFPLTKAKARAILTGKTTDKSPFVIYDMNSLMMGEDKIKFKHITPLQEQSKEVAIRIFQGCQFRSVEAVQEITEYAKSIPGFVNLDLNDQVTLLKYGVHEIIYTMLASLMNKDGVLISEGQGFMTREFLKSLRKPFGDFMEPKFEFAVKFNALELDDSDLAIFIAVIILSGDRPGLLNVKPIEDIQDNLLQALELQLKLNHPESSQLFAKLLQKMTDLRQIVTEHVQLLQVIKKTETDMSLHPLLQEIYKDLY
Peroxisome proliferator-activated receptor delta (Homo sapiens), sequence (Q03181 whole entry, looked up): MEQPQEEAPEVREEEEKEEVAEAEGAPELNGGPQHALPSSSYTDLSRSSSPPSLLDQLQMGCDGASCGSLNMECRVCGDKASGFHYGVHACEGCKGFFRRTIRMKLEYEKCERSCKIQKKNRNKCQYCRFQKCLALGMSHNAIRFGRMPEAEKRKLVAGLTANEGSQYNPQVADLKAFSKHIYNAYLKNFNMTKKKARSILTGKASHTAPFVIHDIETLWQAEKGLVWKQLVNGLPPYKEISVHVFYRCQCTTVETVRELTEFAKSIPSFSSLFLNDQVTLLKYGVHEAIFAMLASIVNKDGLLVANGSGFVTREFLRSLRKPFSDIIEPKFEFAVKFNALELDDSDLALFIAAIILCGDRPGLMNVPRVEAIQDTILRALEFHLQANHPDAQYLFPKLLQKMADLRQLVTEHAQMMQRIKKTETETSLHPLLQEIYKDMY
Thyroid hormone receptor beta (Homo sapiens), sequence (P10828 whole entry, looked up): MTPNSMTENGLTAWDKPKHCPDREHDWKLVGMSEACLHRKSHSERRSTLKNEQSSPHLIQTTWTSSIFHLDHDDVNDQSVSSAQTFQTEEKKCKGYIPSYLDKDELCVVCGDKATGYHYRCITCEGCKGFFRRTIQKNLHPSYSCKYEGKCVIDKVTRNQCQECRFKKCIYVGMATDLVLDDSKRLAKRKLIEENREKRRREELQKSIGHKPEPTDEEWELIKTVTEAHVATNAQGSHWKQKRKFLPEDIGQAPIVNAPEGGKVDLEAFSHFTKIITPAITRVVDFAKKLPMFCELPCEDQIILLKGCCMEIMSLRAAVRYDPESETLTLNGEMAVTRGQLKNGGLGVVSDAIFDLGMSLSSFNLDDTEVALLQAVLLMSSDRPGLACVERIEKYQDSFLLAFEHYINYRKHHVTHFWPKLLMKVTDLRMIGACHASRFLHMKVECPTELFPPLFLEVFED
Vitamin D3 receptor (Homo sapiens), sequence (P11473 whole entry, looked up): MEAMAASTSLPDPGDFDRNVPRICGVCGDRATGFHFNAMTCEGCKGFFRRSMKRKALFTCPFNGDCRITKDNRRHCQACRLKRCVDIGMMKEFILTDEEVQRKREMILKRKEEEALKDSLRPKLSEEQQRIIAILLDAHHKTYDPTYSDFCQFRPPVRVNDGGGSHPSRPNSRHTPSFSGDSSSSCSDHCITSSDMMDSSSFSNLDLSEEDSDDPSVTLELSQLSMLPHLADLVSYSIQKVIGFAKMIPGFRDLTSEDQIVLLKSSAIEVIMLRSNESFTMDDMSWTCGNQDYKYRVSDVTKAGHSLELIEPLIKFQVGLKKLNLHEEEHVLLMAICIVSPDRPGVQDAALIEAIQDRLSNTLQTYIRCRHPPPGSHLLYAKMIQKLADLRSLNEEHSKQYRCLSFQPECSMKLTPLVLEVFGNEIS
Bile acid receptor (Homo sapiens), sequence (Q96RI1 whole entry, looked up): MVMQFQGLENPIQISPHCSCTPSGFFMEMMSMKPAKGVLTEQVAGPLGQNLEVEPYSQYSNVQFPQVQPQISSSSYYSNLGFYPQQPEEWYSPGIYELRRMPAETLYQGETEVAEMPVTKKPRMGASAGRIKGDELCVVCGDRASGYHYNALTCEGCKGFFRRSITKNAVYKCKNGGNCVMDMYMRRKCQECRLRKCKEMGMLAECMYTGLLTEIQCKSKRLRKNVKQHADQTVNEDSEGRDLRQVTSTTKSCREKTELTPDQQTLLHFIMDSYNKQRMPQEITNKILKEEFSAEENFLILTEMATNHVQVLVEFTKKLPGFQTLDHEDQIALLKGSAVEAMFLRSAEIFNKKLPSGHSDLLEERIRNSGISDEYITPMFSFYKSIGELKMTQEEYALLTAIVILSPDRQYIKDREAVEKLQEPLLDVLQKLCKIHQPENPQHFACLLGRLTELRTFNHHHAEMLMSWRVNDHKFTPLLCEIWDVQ
Estrogen receptor (Homo sapiens), sequence (P03372 whole entry, looked up): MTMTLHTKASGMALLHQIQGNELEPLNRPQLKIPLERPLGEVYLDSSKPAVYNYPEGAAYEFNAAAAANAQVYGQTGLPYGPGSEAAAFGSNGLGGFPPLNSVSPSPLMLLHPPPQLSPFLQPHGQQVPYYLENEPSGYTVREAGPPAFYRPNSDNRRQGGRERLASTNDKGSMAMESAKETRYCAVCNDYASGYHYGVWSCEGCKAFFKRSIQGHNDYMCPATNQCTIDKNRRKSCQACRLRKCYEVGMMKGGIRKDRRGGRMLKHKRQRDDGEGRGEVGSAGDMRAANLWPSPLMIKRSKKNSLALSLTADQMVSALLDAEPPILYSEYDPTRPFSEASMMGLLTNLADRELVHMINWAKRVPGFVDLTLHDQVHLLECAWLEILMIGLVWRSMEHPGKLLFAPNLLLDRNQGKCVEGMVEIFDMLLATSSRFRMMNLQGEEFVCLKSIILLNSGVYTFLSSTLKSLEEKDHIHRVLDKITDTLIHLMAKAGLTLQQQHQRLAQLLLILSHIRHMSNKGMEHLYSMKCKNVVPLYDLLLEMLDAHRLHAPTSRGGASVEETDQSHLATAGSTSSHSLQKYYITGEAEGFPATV

SMILES	outcome [1]	Potency [2]	Potency [3]	activation [4]	outcome [5]	outcome [6]	max response [7]	outcome [8]	outcome [9]	Potency [10]	outcome [11]	Potency [12]	activation [13]	Potency [14]	activity change % (negative = inhibition) [15]	Potency [16]	Potency [17]	activation [18]	activation [19]	Potency [20]
CCOP(=O)(OCC)OCC	inactive	inactive	inactive	4.27% (inactive) and 16.4% (inactive)	inactive	inactive	8.93% and -1.46%	inactive	inactive	inactive	inactive	inactive	2.61% (inactive) and -1.3% (inactive)	inactive						
ClCC(Cl)CCl	inactive	inactive	inactive	-1.49% (inactive) and -1.66% (inactive)	inactive	inactive	17.7%				inactive	inactive	2.35% (inactive) and -2.96% (inactive)	inactive	0.0158% (inactive) and 2.43% (inactive)	inactive				
Oc1cc(Cl)ccc1Cl	inactive	inactive	inactive	0.0862% (inactive) and 2.52% (inactive)		inactive	32.2% and -9.59%		inactive	inactive	inactive	inactive	0.543% (inactive) and -4% (inactive)		-3.5% (inactive)		inactive	-0.753% (inactive) and -0.792% (inactive)		
CN=C=O	inactive	inactive	inactive			inactive	61.5%	inactive				inactive		inactive		inactive	inactive			
O=Cc1ccc2c(c1)OCO2		inactive		1.67% (inactive)		inactive	-1.49%	inactive	inactive		inactive	inactive		inactive	5.85% (inactive)	inactive	inactive	-0.011% (inactive)	0.344% (inactive)	
C=CC(=O)OCC(CC)CCCC (configuration not stated)	inactive		inactive	-0.1% (inactive) and -12.6% (inactive)		inactive	10.4% and 11.2%	inactive	inactive	inactive		inactive	0.81% (inactive) and 5.58% (inactive)			inactive	inactive	-0.0286% (inactive) and 0.831% (inactive)		
Nc1cc(Cl)ccc1Cl	inactive	inactive	inactive	-3.66% (inactive)		inactive							-3.16% (inactive)		16.8% (inactive)	inactive	inactive			
CC(Cl)CCl (configuration not stated)		inactive	inactive	4.13% (inactive)	inactive				inactive		inactive	inactive	0.619% (inactive)		-3.7% (inactive)		inactive			inactive
Cc1ccc(N)c(N)c1				0.413% (inactive)							inactive	37.6 µM (active)	-0.898% (inactive)		-28.6% (inactive)		inactive	-0.795% (inactive)		
CCOP(=S)(OCC)SCCSCC	inactive	inactive		13.6% (inactive)	inactive	inactive	-12.4% and 3.79%		inactive	inactive		inactive	-1.38% (inactive) and -6.24% (inactive)	inactive	6.91% (inactive) and -9.69% (inactive)		inactive	-0.799% (inactive) and -0.139% (inactive)		
O=[N+]([O-])c1ccc(Cl)cc1	inactive	inactive		-1.26% (inactive) and -4.41% (inactive)							inactive	inactive	0.333% (inactive) and 2.39% (inactive)	inactive	3.07% (inactive) and -2.63% (inactive)	inactive	inactive	-0.791% (inactive) and -0.89% (inactive)		
CCOS(C)(=O)=O	inactive	inactive	inactive			inactive	-10.7%	inactive	inactive		inactive		-2.6% (inactive)		-1.09% (inactive)	inactive		0.8% (inactive)	1.7% (inactive)	
